PubChem BioAssay
“And” between values parts separate entries of the source, which are not always exact repeats. Equal values may be shown once. Some compounds were tested as several samples or in several runs, with calls that do not always agree. The source made the active and inactive calls. Unless noted, no rule for the calls is given here.

Experiments:
[1] = liver-stage malaria parasite load reduction – cell-based, known kinase inhibitor set, luminescence, hepatoma host viability (AID 624392); conditions: Plasmodium liver stage in hepatoma cells, luciferase luminescence, concentration not given here; liver cell % of control: measured here: host liver cell viability; parasite % of control: stronger effect = lower value;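 also: infected cells incubated roughly two days before readout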
[2] = altered dexamethasone sensitivity, NF-kB reporter, cell-based, luciferase, IL-1B stimulus (AID 624486); conditions: IL-1B + dexamethasone, luminescence; percent of negative control (+Dex): actives lie on both sides, concentration not given here; z-score: measured here: IL-1B alone, no Dex;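 as to percent of negative control (+Dex): 100% = mean signal of vehicle control wells on the plate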
[3] = C. elegans survival during P. aeruginosa infection – whole organism (AID 651566);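 also: tested at 14 µM; sign flipped so higher z means a lower ratio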; conditions: C. elegans killed by P. aeruginosa, survival ratio
[4] = pro-inflammatory signaling induction in mouse macrophages – cell-based, murine, luminescence (AID 652131); conditions: murine macrophage pro-inflammatory reporter, stronger effect = higher value
[5] = biological target: Cellular tumor antigen p53 (Homo sapiens) (UniProt P04637); assay: GFP-p53 level modulators in HPV16+ cells – imaging, known kinase inhibitor set, EGFP/DsRed ratio (AID 1053116); conditions: GFP-p53 stability, stronger effect = higher value; EGFP object count: measured here: GFP-p53 positive objects count;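 also: cells exposed to compounds for 24 h at 37 °C before reading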
Chain of Cellular tumor antigen p53 (Homo sapiens) (P04637 whole entry, looked up): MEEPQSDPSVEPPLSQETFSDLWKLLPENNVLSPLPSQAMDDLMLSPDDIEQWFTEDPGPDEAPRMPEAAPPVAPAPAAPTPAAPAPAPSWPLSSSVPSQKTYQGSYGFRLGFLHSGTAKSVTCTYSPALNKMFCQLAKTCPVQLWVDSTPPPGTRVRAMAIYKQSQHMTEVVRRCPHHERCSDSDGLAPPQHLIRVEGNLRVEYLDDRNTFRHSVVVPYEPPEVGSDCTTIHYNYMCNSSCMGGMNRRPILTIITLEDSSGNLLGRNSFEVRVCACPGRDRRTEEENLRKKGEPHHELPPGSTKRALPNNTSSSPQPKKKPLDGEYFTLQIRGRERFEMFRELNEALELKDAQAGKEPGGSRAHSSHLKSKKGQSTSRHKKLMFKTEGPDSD

[6] = inducers of IRF3 signaling, differentiated THP-1 – cell-based, PMA-stimulated THP-1, luminescence (AID 1053176); conditions: PMA-differentiated THP-1, IRF3 reporter luminescence; stronger effect = higher value
[7] = MELAS cybrid and Rieske KO viability enhancers – cell-based, MELAS cybrids, Rieske KO mouse fibroblasts, CellTiter-Glo, primary screen (AID 1508586;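 active = mean z-score across replicates of 1.96 or higher in either the MELAS or the Rieske mutant cell line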;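 also: z relative to plate mean and SD of compound and empty wells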); conditions: low glucose
[8] = MELAS cybrid survival, CellTiter-Glo 48 h, stronger effect = higher value
[9] = Rieske KO mouse fibroblast survival, CellTiter-Glo 72 h

| Compound | liver cell % of control [1] | parasite % of control [1] | percent of negative control (+Dex) [2] | z-score [2] | z-score [3] | z-score [4] | EGFP object count [5] | EGFP/DsRed ratio [5] | fraction signal [6] | z-score [7, 8] | z-score [7, 9] |
| --- | --- | --- | --- | --- | --- | --- | --- | --- | --- | --- | --- |
| NS(=O)(=O)c1ccc(N=Cc2c(O)[nH]c3ccc4ncsc4c23)cc1 | 60.5% and 61.1% | 165% (inactive) and 378% (inactive) | 112% (inactive) and 98.5% (inactive) | 0.655 and 0.01 | 0.515 (inactive) and 0.145 (inactive) | -1.62 (inactive) and -1.7 (inactive) | 2.5 and 4 | 0.0629 (inactive) and 0.096 (inactive) | -0.009 (inactive) and 0.0005 (inactive) | -0.336 (inactive) and 1.1 (inactive) | 0.0286 and -0.139 |
| CN1CCC(C(=O)Nc2n[nH]c3nc(-c4ccc(O)cc4)c(Br)cc23)CC1 | 51.2% and 53.8% | 292% (inactive) and 294% (inactive) | 108% (inactive) and 100% (inactive) | -0.82 and -0.48 | 0.21 (inactive) and -0.175 (inactive) | -0.483 (inactive) and -0.641 (inactive) | 2.5 and 3 | 0.0956 (inactive) and 0.0438 (inactive) | 0.0155 (inactive) and 0.0035 (inactive) | -0.719 (inactive) and 2.2 (active) | -0.17 and -0.0758 |
| CCn1c(-c2nonc2N)nc2cncc(C(=O)N3CCNCC3)c21 | 101% | 140% (inactive) | 111% (inactive) | 0.555 | -0.355 (inactive) | 0.864 (inactive) | 8 | 0.129 (inactive) | -0.005 (inactive) | -0.623 (inactive) | 0.0786 |
| COc1ccc(CNC(=O)c2ccc(-c3cc(-c4nnc(C)o4)ccc3C)cc2)cc1 | 172% | 67.1% (inactive) | 102% (inactive) | 0.42 | 1.23 (inactive) | -0.363 (inactive) | 3 | 0.129 (inactive) | -0.008 (inactive) | -0.23 (inactive) | -0.248 |
| N#Cc1cccc(Nc2nccc(-c3cnn4ncccc34)n2)c1 | 128% | 19.1% (inactive) | 2% (active) | -9.25 | 0.415 (inactive) | -1.79 (inactive) | 1 | 0.00226 (inactive) | -0.013 (inactive) | 0.321 (inactive) | 1.44 |
| Cc1ccc(NC(=O)c2ccnc(N3CCCC3)c2)cc1-c1ccc(C(=O)NCC2CC2)cc1 | 90.4% | 91.3% (inactive) | 104% (inactive) | 0.86 | -0.79 (inactive) | -0.27 (inactive) | 6 | 0.0951 (inactive) | -0.0005 (inactive) | -0.285 (inactive) | -0.118 |
| CS(=O)(=O)CCNCc1ccc(-c2ccc3ncnc(Nc4ccc(OCc5ccccc5)cc4)c3c2)o1 | 63.9% | 59.1% (inactive) | 74.5% (inactive) | -1.54 | 0.41 (inactive) | -0.003 (inactive) | 6.5 | 0.116 (inactive) | 0.006 (inactive) | 0.5 (inactive) | -0.312 |
| N#Cc1cccc(Nc2ncc(-c3ccccc3)o2)c1 | 108% | 125% (inactive) | 241% (active) | 19.8 | -0.175 (inactive) | 4.37 (inactive) | 6 | 0.11 (inactive) | -0.004 (inactive) | 1.35 (inactive) | 0.0963 |
| CC(=O)Nc1cccc(C#Cc2cncnc2Nc2ccc(OCc3cccc(F)c3)c(Cl)c2)c1 | 111% | 108% (inactive) | 89.5% (inactive) | -0.925 | 0.045 (inactive) | -0.803 (inactive) | 3.5 | 0.169 (inactive) | 0.0085 (inactive) | -0.744 (inactive) | 0.00771 |
| FC(F)(F)c1cccc(-c2nn3ncccc3c2-c2ccnc(Nc3ccc4c(c3)OCCO4)n2)c1 | 147% | 22.4% (inactive) | 90.5% (inactive) | 0.13 | -0.325 (inactive) | -0.458 (inactive) | 5.5 | 0.171 (inactive) | 0.007 (inactive) | -0.0141 (inactive) | -0.445 |
| Cc1nn(C)c2cc(N(C)c3ccnc(Nc4cccc(S(N)(=O)=O)c4)n3)ccc12 | 71.5% | 67% (inactive) | 82% (inactive) | 0.54 | 0.53 (inactive) | 3.14 (inactive) | 2 | 0.0899 (inactive) | -0.0065 (inactive) | -0.638 (inactive) | 0.0293 |
| CN1CCC(C(=O)NC2NNC3NNC(c4ccccc4)CC32)CC1 (centres undefined) | 89.8% | 66% (inactive) | 90.5% (inactive) | -0.385 | -0.44 (inactive) | 3.5 (inactive) | 24 | 0.259 (inactive) | -0.0035 (inactive) | -0.114 (inactive) | -0.215 |
| COc1cc(Nc2ncc(-c3ccccc3)o2)cc(OC)c1 | 105% | 156% (inactive) | 158% (inactive) | 5.51 | -1.38 (inactive) | 1.77 (inactive) | 3.5 | 0.0542 (inactive) | 0.0025 (inactive) | 0.0476 (inactive) | -0.415 |
| c1cc(-c2cnn3nc(N4CCOCC4)ccc23)nc(NC2CC2)n1 | 147% | 177% (inactive) | 59.5% (inactive) | -2.65 | -0.225 (inactive) | -1.49 (inactive) | 3.5 | 0.0725 (inactive) | -0.008 (inactive) | 0.731 (inactive) | -0.389 |
